Results on 40 molecules are retold here after PubChem BioAssay (Tox21).

Structures are written as SMILES. Results filed as inconclusive are left out. The source made the active and inactive calls. The call rests on the fitted dose curve; in most records, active means well fitted activation curve with a large enough effect in the repeat runs; inconclusive means weak or mixed curves; inactive means flat fitted curve, though single readings scatter.
On the % scale 0 is the no-effect control and ±100 the full control effect; potency means the concentration at half of the fitted maximal effect.

The nature of this assay: A CellTox Green Cytotoxicity Assay to monitor cytotoxicity in HEK293 cells - 24 hour (AID 1224875). Further: nearly all actives have a fitted effect of over 45% in size. The settings on record: CellTox Green fluorescence; series mostly up to 76.8 µM; activity change: at the top concentration. From the text:
National Center for Advancing Translational Sciences [NCATS]
NIH Chemical Genomics Center [NCGC]
U.S. Environmental Protection Agency [EPA]
National Institutes of Environmental Health Sciences [NIEHS]
National Toxicology Program [NTP]
Cell-based models are critical for drug discovery. Determining the natural cytotoxic effects resulting from test compounds is an essential research activity. A CellTox Green Cytotoxicity Assay to monitor cytotoxicity in real time of continues cell culture during 40 hours of the compound treatment was used to screen Tox21 10K library compounds in Hek293 cells. CellTox Green Cytotoxicity Assay is a nonlytic, homogeneous, biofluorescent method to measure cytotoxicity in cell culture after experimental manipulation. The assay system uses a proprietary asymmetric cyanine dye that is excluded from viable cells but preferentially stains the dead cell's DNA. […] Viable cells produce no appreciable increases in fluorescence. Therefore, the fluorescence signal produced by the binding interaction with dead cell DNA is proportional to cytotoxicity.
The mixture of Hek293 cell suspension and reagents were dispensed at 600cells/6 ul/well in 1536-well tissue culture treated black solid bottom plates using a Multidrop dispenser. After the assay plates were incubated at a 37 C/5% CO2 incubator for 5 hours, 23 nL of compounds dissolved in DMSO, positive and negative controls was transferred to the assay plate by a pintool work station. The plates were incubated at 37 C for 40 hours. The fluorescence intensity were measured at 0h, 8h, 16h, 24h, 32h and 40h time points using ViewLux plate reader during compound treatment.
For the molecule `CCCCCN(CCCCC)C(=O)C(CCC(=O)O)NC(=O)c1ccc(Cl)c(Cl)c1` (stereo not given), the “activity change” value is 5.82% [at 35.3 µM, hits give high values] (inactive).
On to `CCCCCCCCCCCCCCCCCC(=O)OCCCCCCCCCCCCCC(C)C`, for which the “activity change” value was -3.8% (inactive).
Take `NC(=O)c1c(Cl)cccc1Cl`: the “activity change” value is -13.2% (inactive).
For `COc1ccc(COC=O)cc1`, the “activity change” value is 1.65% (inactive).
For the molecule `CC(C)[N+](C)(C)CC(O)COc1cccc2ccccc12` (stereo not given), the “activity change” value is -18.5% [at 35.3 µM, hits give high values] (inactive).
On the same count and under the same terms, the result for `CN1[C@@H]2CC[C@H]1CC(NC(=O)n1c(=O)[nH]c3ccccc31)C2` (stereo not given in full) reads -2.93% [at 35.3 µM, hits give high values] (inactive); that for `NCC[C@H](O)C(=O)N[C@@H]1C[C@H](N)[C@@H](O[C@H]2O[C@H](CN)[C@@H](O)[C@H](O)[C@H]2O)[C@H](O)[C@H]1O[C@H]1O[C@H](CO)[C@@H](O)[C@H](N)[C@H]1O`, 2.36% [at 0.29 µM, hits give high values] (inactive).
With `NC(N)=NS(=O)(=O)c1ccc(N)cc1`, the “activity change” value was -28.5% [at 35.3 µM, hits give high values] (inactive).
As to `CC(C)COC(=O)C(C)C`, the “activity change” value is 3.84% (inactive).
The same measure, in the same setting: the result for `CCCC(=O)O[C@]1(C(=O)CCl)[C@@H](C)C[C@H]2[C@@H]3CCC4=CC(=O)C=C[C@]4(C)[C@@]3(F)C(=O)C[C@@]21C` reads -7.18% [at 35.3 µM, hits give high values] (inactive); that for `NC1CCN(c2cccc(Cl)n2)CC1`, -18.1% [at 35.3 µM, hits give high values] (inactive); that for `Cc1cc(C)cc(OCC2CNC(=O)O2)c1` (stereo not given), -14.2% [at 35.3 µM, hits give high values] (inactive).
As to `COc1nc(C)nc(N)n1`, the “activity change” value was 11.3% (inactive).
On to `CCCCOCC(C)OCC(C)O` (stereo not given), for which the “activity change” value was 25% (inactive).
`C=C(C)C(=O)OCCCCCCCCCCCCCCCCCC`: the activity change was 0.0651% [at 15.8 µM, hits give high values] (inactive).
The same measure, in the same setting: the result for `CC1CCN(CCCC(=O)c2ccc(F)cc2)CC1` reads 8% [at 35.3 µM, hits give high values] (inactive).
The same measure, in the same setting: the result for `Nc1ccc2cc(S(=O)(=O)O)ccc2c1` reads -0.146% (inactive).
For the molecule `N#CCc1ccccc1[N+](=O)[O-]`, the “activity change” value was 11.8% (inactive).
As for `O=[N+]([O-])c1ccc(CCO)cc1`, the “activity change” value was -2.25% (inactive).
On the same count and under the same terms, the result for `COc1ccc(N=[N+]([O-])c2ccc(OC)cc2)cc1` reads -14.7% (inactive).
Consider `C=C(C)C(=O)NCCCN(C)C`, for which the Potency was 34.7 nM (active).
Consider `NC(CS)C(=O)O` (stereo not given), for which the “activity change” value was -14.2% [at 35.3 µM, hits give high values] (inactive).
For `Nc1[nH]c(=O)ncc1F`, the “activity change” value was -1.74% [at 35.3 µM, hits give high values] (inactive).
Take `CO`: the “activity change” value is 9% (inactive).
The same measure, in the same setting: under `CO[Si](CCCNCCC[Si](OC)(OC)OC)(OC)OC` stands -9.43% (inactive); under `C=C(C)[C@@H]1CCC2=CC(=O)C[C@@H](C)[C@]2(C)C1`, 12.9% (inactive); under `Oc1cc(O)c2c(c1)O[C@H](c1ccc(O)c(O)c1)[C@H](O)C2`, -1.71% [at 35.3 µM, hits give high values] (inactive).
Still for that read-out and setting: under `C=C(C)C(=O)NCCC[N+](C)(C)C` stands -1.44% (inactive); under `CCn1cc(C(=O)O)c(=O)c2cc(F)c(N3CCN(C)CC3)cc21`, -4.84% [at 15.8 µM, hits give high values] (inactive); under `CCCCc1ccc2cccc(S(=O)(=O)O)c2c1`, -12.3% (inactive).
Turning to `C1=C\CC/C=C\CC/C=C\CC/1`, the “activity change” value was -3.84% (inactive).
`NS(=O)(=O)c1cc2c(cc1Cl)NC(CSCc1ccccc1)=NS2(=O)=O`: the “activity change” value was -16.3% [at 35.3 µM, hits give high values] (inactive).
Turning to `Cc1c(C)n(CCN(C)C)c2ccc(C(=O)OCCN(C)C)cc12`, the “activity change” value was -2.56% [at 35.3 µM, hits give high values] (inactive).
On the same count and under the same terms, under `CCCCNc1ccccc1` stands -0.731% (inactive); under `C1COCCO1`, -1.05% (inactive); under `Cc1nccn1CC1CCc2c(c3ccccc3n2C)C1=O` (stereo not given), -3.86% [at 35.3 µM, hits give high values] (inactive).
As for `O=S(=O)(c1cccc2cnccc12)N1CCCNCC1`, the “activity change” value was -4.45% [at 35.3 µM, hits give high values] (inactive).
For `O=C1C(CCS(=O)c2ccccc2)C(=O)N(c2ccccc2)N1c1ccccc1` (stereo not given), the “activity change” value was -15.4% [at 35.3 µM, hits give high values] (inactive).
Still for that read-out and setting: under `CCCCCCCCC=O` stands 0.229% (inactive); under `NS(=O)(=O)c1cc2c(cc1C(F)(F)F)NC(Cc1ccccc1)NS2(=O)=O` (stereo not given), -18.8% [at 35.3 µM, hits give high values] (inactive).
